Reference: PubChem BioAssay AID1159580 (chemical genetic matrix, 2015)
The whole screen tested about 5,500 compounds, of which about 2,000 (36%) were called active. About 18% were inconclusive and are not listed. No stated cut-off is given here; in the data, active means normalized growth mostly below about 0.91 (no sharp cut-off); inconclusive means no clear call, values can overlap the other calls; inactive means mostly above about 0.92. This is one part of the list.

Test: chemical genetic growth profiling, strain panel (AID 1159580);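 further: tested at 20 µM; growth read once vehicle control cultures reached saturation at 30 °C; 1 = growth at the plate median or of vehicle wells; lower values mean less growth of the strain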
Conditions: S. cerevisiae deletion strains, growth OD

Measured: normalized growth

N#Cc1c(Cl)c(Cl)c(Cl)c(Cl)c1C#N
active: locus YAR019C, strain CDC15, hits give low values 0.625 | locus YBL105C, strain PKC1, hits give low values 0.734 | locus YBR135W, strain CKS1, hits give low values 0.721 | locus YBR136W, strain MEC1, hits give low values 0.716 | locus YBR160W, strain CDC28, hits give low values 0.726 | locus YDL017W, strain CDC7, hits give low values 0.722 | locus YDL028C, strain MPS1, hits give low values 0.488 | locus YDL101C, strain DUN1, hits give low values 0.789 | locus YDL108W, strain KIN28, hits give low values 0.707 | locus YDL132W, strain cdc53, hits give low values 0.588 | locus YDL214C, strain PRR2, hits give low values 0.392 | locus YDR052C, strain DBF4, hits give low values 0.77 | locus YDR054C, strain cdc34, hits give low values 0.235 | locus YDR226W, strain ADK1, hits give low values 0.693 | locus YDR477W, strain SNF1, hits give low values 0.283 | locus YER123W, strain YCK3, hits give low values 0.169 | locus YER133W, strain GLC7, hits give low values 0.227 | locus YFL009W, strain cdc4, hits give low values 0.685 | locus YFL029C, strain CAK1, hits give low values 0.639 | locus YFR003C, strain YPI1, hits give low values 0.634 | locus YFR019W, strain FAB1, hits give low values 0.315 | locus YFR028C, strain CDC14, hits give low values 0.66 | locus YGR040W, strain KSS1, hits give low values 0.352 | locus YGR052W, strain FMP48, hits give low values 0.382 | locus YGR092W, strain DBF2, hits give low values 0.135 | locus YHR030C, strain SLT2, hits give low values 0.23 | locus YHR079C, strain IRE1, hits give low values 0.17 | locus YHR082C, strain KSP1, hits give low values 0.412 | locus YHR205W, strain SCH9, hits give low values 0.071 | locus YIL147C, strain SLN1, hits give low values 0.555 | locus YJL095W, strain BCK1, hits give low values 0.284 | locus YJL157C, strain FAR1, hits give low values 0.318 | locus YJR016C, strain ILV3, hits give low values 0.587 | locus YJR066W, strain TOR1 (second series), hits give low values 0.459 | locus YJR066W, strain TOR1, hits give low values 0.376 | locus YKL048C, strain ELM1, hits give low values 0.282 | locus YKL067W, strain YNK1, hits give low values 0.359 | locus YKL101W, strain HSL1, hits give low values 0.346 | locus YKL193C, strain SDS22, hits give low values 0.66 | locus YKL203C, strain TOR2, hits give low values 0.37 | locus YLR113W, strain HOG1, hits give low values 0.302 | locus YLR133W, strain CKI1, hits give low values 0.238 | locus YLR403W, strain SFP1, hits give low values 0.109 | locus YML070W, strain DAK1, hits give low values 0.291 | locus YMR001C, strain CDC5, hits give low values 0.673 | locus YMR205C, strain PFK2 (second series), hits give low values 0.159 | locus YMR277W, strain FCP1, hits give low values 0.594 | locus YNL006W, strain LST8, hits give low values 0.574 | locus YNL020C, strain ARK1, hits give low values 0.191 | locus YNL161W, strain CBK1, hits give low values 0.704 | locus YNL183C, strain NPR1, hits give low values 0.241 | locus YNL207W, strain RIO2, hits give low values 0.666 | locus YNL222W, strain SSU72, hits give low values 0.653 | locus YNL307C, strain MCK1 (second series), hits give low values 0.162 | locus YOL078W, strain AVO1, hits give low values 0.652 | locus YOL136C, strain PFK27, hits give low values 0.26 | locus YOR061W, strain CKA2, hits give low values 0.141 | locus YOR119C, strain RIO1, hits give low values 0.37 | locus YOR231W, strain MKK1, hits give low values 0.285 | locus YOR329C, strain SCD5, hits give low values 0.701 | locus YPL031C, strain PHO85, hits give low values 0.219 | locus YPL153C, strain RAD53, hits give low values 0.158 | locus YPL204W, strain HRR25, hits give low values 0.214 | locus YPL209C, strain IPL1, hits give low values 0.711 | locus YPL256C, strain CLN2, hits give low values 0.492 | locus YPR025C, strain CCL1, hits give low values 0.728 | locus YPR106W, strain ISR1, hits give low values 0.851 | locus YPR111W, strain DBF20, hits give low values 0.756 | strain NNK1, hits give low values 0.747 | strain TSCII, hits give low values 0.661
